# Measured values as given in PubChem BioAssay (NCI).
# The panel holds about 83,000 compounds, 20% with a hit somewhere; the sample as a whole holds those more often.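 Treatment: one concentration, 48 hours, 96-well format. Scoring: percent growth, with anything below 10 considered active.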 Unmarked numbers belong to inactive results. Calls of active or inactive are those of the source.
# Legend:
# Assay in all cases: NCI-60 one-dose screen, 48 h (100 = growth as untreated, 0 = no growth, -100 = all killed)
# SK-MEL-2 melanoma = settings: 10 µM unless noted
# EKVX NSCLC = settings: 10 µM
# SN12C renal = settings: 10 µM unless noted
# UO-31 renal = settings: 10 µM unless noted
# TK-10 renal = settings: 10 µM unless noted
# ACHN renal = settings: 10 µM unless noted
# CAKI-1 renal = settings: 10 µM unless noted
# A498 renal = settings: 10 µM unless noted
# CCRF-CEM leukemia = settings: 10 µM
# MOLT-4 leukemia = settings: 10 µM unless noted
# SR leukemia = settings: 10 µM unless noted
# RPMI-8226 leukemia = settings: 10 µM unless noted
# OVCAR-8 ovarian = settings: 10 µM unless noted
# OVCAR-5 ovarian = settings: 10 µM unless noted
# OVCAR-4 ovarian = settings: 10 µM unless noted
# SK-OV-3 ovarian = settings: 10 µM unless noted
# IGROV1 ovarian = settings: 10 µM unless noted
# OVCAR-3 ovarian = settings: 10 µM unless noted
# HS 578T breast = settings: 10 µM unless noted
# NCI/ADR-RES ovarian = settings: 10 µM unless noted
SMILES,growth (SK-MEL-2 melanoma),growth (EKVX NSCLC),growth (SN12C renal),growth (UO-31 renal),growth (TK-10 renal),growth (ACHN renal),growth (CAKI-1 renal),growth (A498 renal),growth (CCRF-CEM leukemia),growth (MOLT-4 leukemia),growth (SR leukemia),growth (RPMI-8226 leukemia),growth (OVCAR-8 ovarian),growth (OVCAR-5 ovarian),growth (OVCAR-4 ovarian),growth (SK-OV-3 ovarian),growth (IGROV1 ovarian),growth (OVCAR-3 ovarian),growth (HS 578T breast),growth (NCI/ADR-RES ovarian)
Cc1ccc(OCCn2ccc(=O)n(CCOc3ccc(Cl)cc3C(=O)c3cc(C)cc(C)c3)c2=O)cc1,41.2%,47%,62%,41.8%,61.7%,60.6%,47.6%,33.7%,25.7%,19.2%,19.7%,34.1%,70%,87.2%,47.3%,59.8%,61.4%,25.1%,37.2%,20.1%
FC(F)(F)c1cccc(-c2[nH]ncc2-c2nnnn2-c2ccccc2)c1,78.3%,52.6%,65.5%,72.4%,65.5%,68.6%,69.4%,43.4%,53.5%,27.1%,–,29.6%,58.9%,69.6%,66.4%,55.4%,56.2%,48.4%,43.6%,12.2%
N#Cc1ccc(NC2c3ccccc3CC2O)cc1 (configuration not stated),103%,114%,107%,83.1%,119%,104%,106%,115%,94.6%,91.5%,99.3%,–,122%,113%,–,106%,116%,129%,–,115%
CC1(C)NCCC[C@]2(C)[C@H]3CC=C4[C@@H]5C[C@](C)(COC(=O)c6ccccc6C(=O)O)CC[C@]5(C)CC[C@@]4(C)[C@]3(C)CC[C@@H]12,83.5%,86.7%,65.5%,87.4%,36%,43.3%,86%,107%,35.8%,20.5%,25.2%,19.2%,83.7%,88.8%,51.3%,–,59.2%,60%,63%,78.2%
CC1=C[C@@H]2c3c(c(O)c(O)c4oc5cc(O)cc(O)c5c(=O)c34)[C@@H](c3cc(O)c(O)c4oc5cc(O)cc(O)c5c(=O)c34)[C@@H]2C(C)(C)C1,-22.2% (active),8.51% (active),2.58% (active),-10.2% (active),13.8%,12.4%,19.8%,-14% (active),3.51% (active),4.1% (active),4.52% (active),-4.75% (active),7.34% (active),19.6%,22.3%,–,12.9%,-10.4% (active),8.08% (active),68.8%
CCCC(CCC)Oc1ccc(CCCC2=C(O)c3ccccc3C(=O)C2=O)cc1,27.7%,26.3%,45.5%,47.3%,36.2%,29.9%,64.4%,31%,36.1%,38.1%,38.9%,–,34.2%,17.2%,25.1%,37.5%,46.7%,40.8%,34.6%,28.7%
CC/C(=N\Nc1nc2ccccc2n1C)c1ccccn1,37.6%,6.6% (active),13.6%,-10.3% (active),33.5%,0.59% (active),2.28% (active),-20.7% (active),7.72% (active),1.52% (active),–,10.4%,15.5%,29%,11.5%,11.6%,13.6%,25.8%,48.4%,-5.99% (active)
C#CCCCCCCC[C@@H]1OC(=O)[C@H]([C@@H](C)CC)NC(=O)[C@H]([C@@H](C)CC)NC(=O)CC(=O)[C@@H]1C,106%,97.8%,98.5%,67.3%,117%,94%,71.4%,92.7%,89.8%,80.3%,82.2%,89.4%,101%,90.6%,97.6%,103%,–,101%,90.1%,94.9%
C/C(CCC(=O)O)=N/Nc1ccc([N+](=O)[O-])cc1,26.9%,63.1%,77.1%,39%,88.1%,36.3%,25.7%,75.8%,18.2%,37.3%,40.6%,51.9%,70.4%,68.1%,66.3%,–,103%,89.9%,92.9%,49.6%
Cc1cc(CSc2ccc(Cl)cc2)ccc1N,99.7%,85.8%,42%,29.4%,101%,102%,95.1%,99.7%,3.59% (active),49.7%,93.5%,15.5%,99.8%,99.6%,96.9%,106%,–,97.6%,–,95%
c1ccc(Nc2ccccn2)cc1,102%,108%,94.6%,88%,95.5%,106%,101%,122%,85%,84%,80.2%,89.1%,107%,106%,–,105%,–,116%,106%,109%
O=C(NCCCl)Nc1nccnc1OCc1ccc(F)cc1,100%,97.5%,94.1%,86.8%,138%,105%,89.6%,105%,96%,91.9%,–,96.4%,101%,96.6%,104%,93.1%,107%,117%,115%,104%
O=C1NCCN1/N=C/c1c(Cl)nc2n1CCS2,70.2%,111%,140%,58.6%,116%,108%,98.7%,156%,-62.2% (active),96.6%,59.4%,–,115%,102%,113%,111%,–,106%,139%,114%
Cc1ccc(S(=O)(=O)Nc2cccc(Cn3c(=O)[nH]c4ccc(Oc5ncccn5)cc4c3=O)c2)cc1,55%,86.6%,86.5%,74.2%,105%,87.7%,92.9%,77.8%,65.9%,64.5%,–,61.2%,90.8%,86.7%,90.5%,81.2%,57.8%,38.9%,89.3%,93.3%
CCN(CC)c1ccc2nc3ccc(N=Nc4ccc(O)cc4)cc3[n+](-c3ccccc3)c2c1,76.8%,77.6%,75.5%,48.5%,66.6%,60.2%,90.5%,75%,12.8%,18.1%,49%,30.6%,56.8%,113%,–,89.7%,8.59% (active),-15.4% (active),–,101%
COC(=O)Nc1nc2ccc(C(=O)c3ccccc3N(C)C3COC3)cc2[nH]1,24.2%,53.6%,44.1%,39.9%,59.5%,40.5%,45.2%,9.85% (active),8.11% (active),30.3%,35.6%,-8.33% (active),34.7%,57%,75.8%,–,58.6%,14.6%,22.5%,53.3%
Nc1ncn([C@@H]2O[C@H](CO)[C@@H](O)C2(F)F)c(=O)n1,104%,86.1%,51.7%,39%,91.1%,7.28% (active),27.9%,38%,23.7%,35.6%,15%,–,49.8%,87%,94.9%,71.1%,–,70.6%,90.4%,42.1%
